Laboratory results as given in PubChem BioAssay (EPA / NIEHS).
Several values for one entry are separate records, joined by “and”; a condition that tells them apart may be missing. Equal entries are not always repeated. Results filed as inconclusive are left out. A structure can be active in one record and inactive in another. Activity calls are given as the source filed them. Rule for the calls, unless noted: active = hit-call score of the fitted dose curve at least 0.9, where 1 is the maximum; inactive = score below 0.9.

What was measured:
[1] = BSK_4H_Eotaxin3: BioMAP Diversity Plus: 4H Assay for Eotaxin 3 Biomarker Activity (AID 2283000); settings: primary human endothelial cells (HUVEC); actives raise or lower the signal
Outline: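 Human umbilical vein endothelial cells (BSK_4H system) dosed with test chemical; Eotaxin-3 (CCL26) measured by ELISA 24 h after dosing. Bidirectional curve fitting relative to DMSO negative control as baseline.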

[2] = biological target: human Peroxisome Proliferator-activated Receptor alpha (PPARa), PPARA (gene 5465) (UniProt Q07869); test: ATG_PPARa_TRANS: Attagene TRANS-FACTORIAL HepG2 Assay for human Peroxisome Proliferator-activated Receptor alpha (PPARa) (AID 2283001; active = hit-call score of the fitted dose curve at least 0.9, where 1 is the maximum;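 for AC50: potency for gain of reporter signal over DMSO so agonist or activator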)
Sequence of human Peroxisome Proliferator-activated Receptor alpha (PPARa), PPARA (gene 5465) (Q07869 whole entry, looked up, the tested form may be a part): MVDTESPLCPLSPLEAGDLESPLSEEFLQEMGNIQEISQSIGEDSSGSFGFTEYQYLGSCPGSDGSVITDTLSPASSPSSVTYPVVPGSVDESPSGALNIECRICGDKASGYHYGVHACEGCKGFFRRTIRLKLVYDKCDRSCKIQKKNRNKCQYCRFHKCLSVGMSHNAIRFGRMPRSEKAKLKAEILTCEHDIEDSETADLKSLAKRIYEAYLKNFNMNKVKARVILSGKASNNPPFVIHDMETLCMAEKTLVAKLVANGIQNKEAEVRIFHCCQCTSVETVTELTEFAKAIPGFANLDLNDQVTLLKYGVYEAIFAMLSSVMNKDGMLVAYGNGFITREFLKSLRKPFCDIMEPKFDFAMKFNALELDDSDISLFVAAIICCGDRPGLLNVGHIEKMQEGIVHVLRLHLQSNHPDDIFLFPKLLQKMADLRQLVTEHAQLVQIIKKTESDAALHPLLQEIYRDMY
Outline: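 HepG2 cells transiently transfected with multiplexed GAL4-UAS reporter units and chimeric NR-Gal4 constructs were dosed for 24 h. Reporter mRNA was measured by RT-PCR with fluorescent labelling and capillary electrophoresis; gain of signal fitted against DMSO.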

[3] = biological target: human Peroxisome Proliferator-activated Receptor delta (PPARd), PPARD (gene 5467) (UniProt Q03181); test: ATG_PPARd_TRANS: Attagene TRANS-FACTORIAL HepG2 Assay for human Peroxisome Proliferator-activated Receptor delta (PPARd) (AID 2283002; active = hit-call score of the fitted dose curve at least 0.9, where 1 is the maximum)
Sequence of human Peroxisome Proliferator-activated Receptor delta (PPARd), PPARD (gene 5467) (Q03181 whole entry, looked up, the tested form may be a part): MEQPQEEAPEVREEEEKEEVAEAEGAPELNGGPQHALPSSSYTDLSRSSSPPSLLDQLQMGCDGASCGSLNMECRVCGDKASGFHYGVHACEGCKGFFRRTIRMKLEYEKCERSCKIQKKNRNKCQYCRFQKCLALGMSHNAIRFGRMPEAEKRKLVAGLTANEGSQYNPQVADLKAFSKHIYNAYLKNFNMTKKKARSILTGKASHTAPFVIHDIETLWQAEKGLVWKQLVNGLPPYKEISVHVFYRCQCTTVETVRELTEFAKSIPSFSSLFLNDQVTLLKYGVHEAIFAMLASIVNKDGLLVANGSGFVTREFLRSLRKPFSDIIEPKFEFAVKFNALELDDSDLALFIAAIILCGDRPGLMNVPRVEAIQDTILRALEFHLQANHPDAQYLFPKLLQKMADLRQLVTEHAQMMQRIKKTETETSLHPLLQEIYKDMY
Outline: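 Multiplexed trans-activation format: HepG2 liver cells expressing exogenous NR-Gal4 chimeras and GAL4-UAS reporters were exposed for 24 h. Reporter mRNA was detected by RT-PCR with capillary electrophoresis fluorescence; activity fitted as gain of signal relative to DMSO.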

[4] = read-out: Intercellular Adhesion Molecule 1 (ICAM1), ICAM1 (gene 3383); test: BSK_3C_ICAM1: BioMAP Diversity Plus: 3C Assay for Intercellular Adhesion Molecule 1 (ICAM1) Biomarker Activity (AID 2283003); settings: primary human endothelial cells (HUVEC); actives raise or lower the signal
Outline: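 Primary human umbilical vein endothelial cells in the BioMAP 3C system were exposed to chemicals for 24 h, then ICAM-1 was quantified by ELISA. Activity was fitted bidirectionally against the DMSO negative control baseline.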

[5] = biological target: human Retinoic Acid Receptor beta (RARb), RARB (gene 5915) (UniProt P10826); test: ATG_RARb_TRANS: Attagene TRANS-FACTORIAL HepG2 Assay for human Retinoic Acid Receptor beta (AID 2283004; active = hit-call score of the fitted dose curve at least 0.9, where 1 is the maximum)
Sequence of human Retinoic Acid Receptor beta (RARb), RARB (gene 5915) (P10826 whole entry, looked up, the tested form may be a part): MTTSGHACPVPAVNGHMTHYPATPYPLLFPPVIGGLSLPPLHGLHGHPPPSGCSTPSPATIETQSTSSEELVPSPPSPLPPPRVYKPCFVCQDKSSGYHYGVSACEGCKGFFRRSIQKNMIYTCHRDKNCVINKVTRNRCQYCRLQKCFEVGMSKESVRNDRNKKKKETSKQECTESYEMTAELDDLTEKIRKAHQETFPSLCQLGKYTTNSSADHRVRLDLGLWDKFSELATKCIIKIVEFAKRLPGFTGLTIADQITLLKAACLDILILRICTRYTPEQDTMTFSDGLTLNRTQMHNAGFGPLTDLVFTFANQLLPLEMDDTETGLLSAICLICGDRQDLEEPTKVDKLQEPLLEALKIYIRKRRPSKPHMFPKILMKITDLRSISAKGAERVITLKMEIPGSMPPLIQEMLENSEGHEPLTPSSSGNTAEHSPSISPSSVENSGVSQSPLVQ
Outline: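 Induction of reporter mRNA from a chimeric RARb-Gal4 construct was measured by RT-PCR, FAM labelling, HpaI digestion and capillary electrophoresis. Measurements followed 24 h compound treatment of transiently transfected human HepG2 liver cells, with DMSO as baseline.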

[6] = biological target: Retinoic acid receptor alpha (Homo sapiens) (UniProt P10276); test: ATG_RARa_TRANS: Attagene TRANS-FACTORIAL HepG2 Assay for human Retinoic Acid Receptor alpha (RARa) (AID 2283005; active = hit-call score of the fitted dose curve at least 0.9, where 1 is the maximum)
Sequence of Retinoic acid receptor alpha (Homo sapiens) (P10276 whole entry, looked up, the tested form may be a part): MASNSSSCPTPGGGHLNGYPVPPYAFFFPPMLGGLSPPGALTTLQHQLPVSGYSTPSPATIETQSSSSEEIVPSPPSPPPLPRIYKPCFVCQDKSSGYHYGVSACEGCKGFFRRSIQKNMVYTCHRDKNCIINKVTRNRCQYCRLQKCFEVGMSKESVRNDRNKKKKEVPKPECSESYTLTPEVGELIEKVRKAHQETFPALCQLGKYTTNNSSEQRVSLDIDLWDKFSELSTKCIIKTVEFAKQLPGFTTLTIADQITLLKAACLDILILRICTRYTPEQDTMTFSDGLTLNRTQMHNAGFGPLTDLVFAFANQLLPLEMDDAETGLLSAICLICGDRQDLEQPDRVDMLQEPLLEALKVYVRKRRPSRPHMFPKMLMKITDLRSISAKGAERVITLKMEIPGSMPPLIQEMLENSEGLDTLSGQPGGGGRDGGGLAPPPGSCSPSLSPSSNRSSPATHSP
Outline: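 HepG2 cells transiently transfected with multiple reporter units expressing chimeric RARα-GAL4 fusion, with GAL4-UAS-driven reporters. After 24 h compound exposure, reporter mRNA induction quantified by RT-PCR and capillary electrophoresis with fluorescent labeling; gain-of-signal fitted relative to DMSO control.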

[7] = BSK_3C_Proliferation: Cell Proliferation Assessment in the BioMAP Diversity Plus: 3C Assay (AID 2283006); settings: primary human endothelial cells (HUVEC);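 for AC50: potency may reflect either rise or fall in cell number versus DMSO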
Outline: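 Human umbilical vein endothelial cells were grown sub-confluent and exposed to chemical for 48 h, then fixed with 10% TCA and stained with 0.1% sulforhodamine B; absorbance at 560 nm gave relative cell number, fitted bidirectionally against DMSO baseline.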

[8] = biological target: Peroxisome proliferator-activated receptor gamma (Homo sapiens) (UniProt P37231); test: ATG_PPARg_TRANS: Attagene TRANS-FACTORIAL HepG2 Assay for human Peroxisome Proliferator-activated Receptor-gamma (PPARg) (AID 2283007; active = hit-call score of the fitted dose curve at least 0.9, where 1 is the maximum)
Sequence of Peroxisome proliferator-activated receptor gamma (Homo sapiens) (P37231 whole entry, looked up): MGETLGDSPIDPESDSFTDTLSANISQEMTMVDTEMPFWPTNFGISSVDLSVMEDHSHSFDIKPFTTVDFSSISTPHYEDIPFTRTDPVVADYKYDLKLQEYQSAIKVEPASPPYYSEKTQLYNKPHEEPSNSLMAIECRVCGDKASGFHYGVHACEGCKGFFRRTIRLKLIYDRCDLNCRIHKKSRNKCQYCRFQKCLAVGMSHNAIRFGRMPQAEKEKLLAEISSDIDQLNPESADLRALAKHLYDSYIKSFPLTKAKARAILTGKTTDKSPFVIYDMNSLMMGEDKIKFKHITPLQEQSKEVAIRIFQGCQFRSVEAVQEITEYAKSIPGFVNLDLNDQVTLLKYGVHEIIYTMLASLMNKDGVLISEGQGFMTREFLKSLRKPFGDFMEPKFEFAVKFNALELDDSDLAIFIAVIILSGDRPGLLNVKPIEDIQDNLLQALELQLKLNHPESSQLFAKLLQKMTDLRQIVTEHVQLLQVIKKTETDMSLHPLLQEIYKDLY
Outline: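 Multiplexed reporter transcription units in HepG2, 24 h dosing, reporter transcripts quantified by fluorescent RT-PCR and capillary electrophoresis. Increase over DMSO scored.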

[9] = biological target: Nuclear receptor subfamily 1 group I member 2 (Homo sapiens) (UniProt O75469); test: ATG_PXR_TRANS: Attagene TRANS-FACTORIAL HepG2 Assay for human Pregnane X Receptor (PXR) (AID 2283008; active = hit-call score of the fitted dose curve at least 0.9, where 1 is the maximum)
Sequence of Nuclear receptor subfamily 1 group I member 2 (Homo sapiens) (O75469 whole entry, looked up, the tested form may be a part): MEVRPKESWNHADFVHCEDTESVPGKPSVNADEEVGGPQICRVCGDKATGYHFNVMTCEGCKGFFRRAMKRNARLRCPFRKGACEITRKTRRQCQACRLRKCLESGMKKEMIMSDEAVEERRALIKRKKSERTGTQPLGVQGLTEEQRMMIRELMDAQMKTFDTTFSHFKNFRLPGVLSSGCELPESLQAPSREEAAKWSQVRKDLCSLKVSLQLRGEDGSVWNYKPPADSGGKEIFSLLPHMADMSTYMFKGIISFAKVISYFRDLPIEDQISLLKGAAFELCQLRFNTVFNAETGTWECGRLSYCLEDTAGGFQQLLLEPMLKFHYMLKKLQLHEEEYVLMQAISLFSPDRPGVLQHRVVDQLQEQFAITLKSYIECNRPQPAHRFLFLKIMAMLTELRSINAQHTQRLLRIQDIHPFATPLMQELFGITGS
Outline: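 HepG2 cells transiently transfected with multiple reporter units, here a PXR-GAL4 chimera driving a GAL4-UAS reporter; 24 h compound exposure. Reporter mRNA measured by RT-PCR, FAM labelling and capillary electrophoresis; gain of signal fitted against DMSO baseline.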

[10] = biological target: human Retinoic Acid Receptor gamma (RARg), RARG (gene 5916) (UniProt P13631); test: ATG_RARg_TRANS: Attagene TRANS-FACTORIAL HepG2 Assay for human Retinoic Acid Receptor gamma (RARg) (AID 2283009; active = hit-call score of the fitted dose curve at least 0.9, where 1 is the maximum)
Outline: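 HepG2 cells transiently transfected with multiplexed reporter units expressing chimeric RARg-GAL4 and GAL4-UAS-driven reporters; 24 h compound exposure. Reporter mRNA quantified by RT-PCR with fluorescent labelling and capillary electrophoresis; gain-of-signal fitted relative to DMSO baseline.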

[11] = biological target: human RAR-related Orphan Receptor beta (RORb), RORB (gene 6096) (UniProt Q92753); test: ATG_RORb_TRANS: Attagene TRANS-FACTORIAL HepG2 Assay for human RAR-related Orphan Receptor beta (RORb) (AID 2283010; active = hit-call score of the fitted dose curve at least 0.9, where 1 is the maximum)
Sequence of human RAR-related Orphan Receptor beta (RORb), RORB (gene 6096) (Q92753 whole entry, looked up, the tested form may be a part): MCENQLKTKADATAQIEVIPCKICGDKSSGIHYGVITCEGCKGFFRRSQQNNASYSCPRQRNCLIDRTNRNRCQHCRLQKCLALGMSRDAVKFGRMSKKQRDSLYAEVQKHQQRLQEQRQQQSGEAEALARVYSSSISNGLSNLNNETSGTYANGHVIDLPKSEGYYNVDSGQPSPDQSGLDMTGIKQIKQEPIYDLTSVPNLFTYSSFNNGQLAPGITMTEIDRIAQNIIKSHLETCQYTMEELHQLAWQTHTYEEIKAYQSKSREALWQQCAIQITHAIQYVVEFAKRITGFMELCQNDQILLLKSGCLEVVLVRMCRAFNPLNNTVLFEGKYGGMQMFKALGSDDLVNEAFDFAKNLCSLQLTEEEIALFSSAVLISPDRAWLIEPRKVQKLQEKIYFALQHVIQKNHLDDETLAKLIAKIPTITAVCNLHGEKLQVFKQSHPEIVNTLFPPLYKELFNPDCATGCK
Outline: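 HepG2 cells were transiently transfected with multiplexed GAL4-UAS reporter units expressing chimeric nuclear receptor–GAL4 proteins, then dosed for 24 h. Reporter mRNA was quantified by RT-PCR with fluorescent labelling and capillary electrophoresis; gain of signal was fitted relative to DMSO.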

[12] = biological target: Retinoic acid receptor RXR-alpha (Homo sapiens) (UniProt P19793); test: ATG_RXRa_TRANS: Attagene TRANS-FACTORIAL HepG2 Assay for human Retinoid X Receptor alpha (RXRa) (AID 2283012; active = hit-call score of the fitted dose curve at least 0.9, where 1 is the maximum)
Sequence of Retinoic acid receptor RXR-alpha (Homo sapiens) (P19793 whole entry, looked up, the tested form may be a part): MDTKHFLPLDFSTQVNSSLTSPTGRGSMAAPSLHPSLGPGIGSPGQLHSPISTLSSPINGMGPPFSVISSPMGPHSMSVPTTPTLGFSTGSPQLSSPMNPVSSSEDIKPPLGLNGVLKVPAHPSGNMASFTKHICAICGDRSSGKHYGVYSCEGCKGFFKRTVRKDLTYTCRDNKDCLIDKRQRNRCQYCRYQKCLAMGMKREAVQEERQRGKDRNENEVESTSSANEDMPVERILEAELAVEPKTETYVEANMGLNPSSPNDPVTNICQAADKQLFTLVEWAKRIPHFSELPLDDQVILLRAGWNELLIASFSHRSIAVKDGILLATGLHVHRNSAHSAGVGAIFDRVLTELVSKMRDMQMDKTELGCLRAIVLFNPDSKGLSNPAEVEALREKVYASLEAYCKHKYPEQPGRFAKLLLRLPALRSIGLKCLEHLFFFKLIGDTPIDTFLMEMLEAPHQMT
Outline: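 HepG2 cells transiently transfected with multiplexed GAL4-UAS reporter units and chimeric NR-GAL4 fusions, dosed 24 h. Reporter mRNA measured by RT-PCR, FAM labelling, HpaI digestion and capillary electrophoresis; gain-of-signal fitted relative to DMSO baseline.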

[13] = biological target: human Retinoid X Receptor beta (RXRb), RXRB (gene 6257) (UniProt P28702); test: ATG_RXRb_TRANS: Attagene TRANS-FACTORIAL HepG2 Assay for human Retinoid X Receptor beta (RXRb) (AID 2283013; active = hit-call score of the fitted dose curve at least 0.9, where 1 is the maximum)
Sequence of human Retinoid X Receptor beta (RXRb), RXRB (gene 6257) (P28702 whole entry, looked up, the tested form may be a part): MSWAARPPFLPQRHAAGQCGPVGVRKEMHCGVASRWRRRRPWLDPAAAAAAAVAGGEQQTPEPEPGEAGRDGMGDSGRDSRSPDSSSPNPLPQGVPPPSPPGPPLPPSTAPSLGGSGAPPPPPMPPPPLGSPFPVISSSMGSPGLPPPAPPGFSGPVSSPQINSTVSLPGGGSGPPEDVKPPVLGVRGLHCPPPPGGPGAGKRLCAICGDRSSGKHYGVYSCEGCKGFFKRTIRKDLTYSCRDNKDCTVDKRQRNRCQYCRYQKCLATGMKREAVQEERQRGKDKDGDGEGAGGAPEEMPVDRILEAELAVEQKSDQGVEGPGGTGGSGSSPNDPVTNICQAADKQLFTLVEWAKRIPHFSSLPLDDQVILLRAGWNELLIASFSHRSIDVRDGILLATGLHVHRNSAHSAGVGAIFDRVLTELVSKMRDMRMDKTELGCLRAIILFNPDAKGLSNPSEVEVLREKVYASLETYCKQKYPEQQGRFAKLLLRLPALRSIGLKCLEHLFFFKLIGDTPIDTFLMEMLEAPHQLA
Outline: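 HepG2 cells transiently transfected with multiplexed reporter units driven by GAL4-UAS and exogenous chimeric NR-Gal4 proteins; treated 24 h. Reporter mRNA measured by RT-PCR, 6-FAM labelling and capillary electrophoresis; gain-of-signal fitted versus DMSO baseline.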

[14] = read-out: E-selectin (Homo sapiens) (UniProt P16581); test: BSK_3C_Eselectin: BioMAP Diversity Plus: 3C Assay for Eselectin Biomarker Activity (AID 2283015); settings: primary human endothelial cells (HUVEC); actives raise or lower the signal
Outline: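 E-selectin ELISA readout, fitted bidirectionally relative to DMSO, taken 24 h post-dosing in HUVEC cultures of the 3C system. Overt cytotoxicity tracked with sulforhodamine B staining of parallel wells.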

[15] = read-out: Interleukin-1 alpha (IL1a), IL1A (gene 3552); test: BSK_BE3C_IL1a: BioMAP Diversity Plus: BE3C Assay for Interleukin-1 alpha (IL1a) Biomarker Activity (AID 2283016); settings: primary human bronchial epithelial cells; actives raise or lower the signal
Outline: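 Human primary bronchial epithelial cells (BE3C system) were dosed with compound and IL-1a measured by ELISA 24 h later. Activity was fitted bidirectionally against DMSO baseline; cytotoxicity was tracked in parallel cultures by SRB total-protein staining.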

[16] = read-out: Monocyte Chemoattractant Protein-1 (MCP1), CCL2 (gene 6347); test: BSK_3C_MCP1: BioMAP Diversity Plus: 3C Assay for Monocyte Chemoattractant Protein-1 (MCP1) Biomarker Activity (AID 2283017); settings: primary human endothelial cells (HUVEC); actives raise or lower the signal
Outline: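 MCP-1 was measured by ELISA 24 h after dosing in primary HUVEC 3C cultures and fitted in both directions relative to DMSO; cytotoxicity was checked by SRB total-protein staining in parallel wells.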

[17] = read-out: Monocyte Chemoattractant Protein-1 (MCP1), CCL2 (gene 6347); test: BSK_4H_MCP1: BioMAP Diversity Plus: 4H Assay for Monocyte Chemoattractant Protein-1 (MCP1) Biomarker Activity (AID 2283018); settings: primary human endothelial cells (HUVEC); actives raise or lower the signal
Outline: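 Human umbilical vein endothelial cells (4H system) dosed with chemical; MCP-1 measured by ELISA 24 h after dosing. Bidirectional curve fitting against DMSO negative control as baseline; parallel SRB total-protein staining tracks overt cytotoxicity.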

[18] = read-out: Human Leukocyte Antigen - DR isotype (HLADR), HLA-DRA (gene 3122); test: BSK_3C_HLADR: BioMAP Diversity Plus: 3C Assay for Human Leukocyte Antigen - DR isotype (HLADR) Biomarker Activity (AID 2283019); settings: primary human endothelial cells (HUVEC); actives raise or lower the signal
Outline: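 Bidirectional fitting against DMSO was applied to the HLA-DR ELISA signal from human umbilical vein endothelial cells, 24 h post-dose. Cytotoxicity came from parallel SRB total-protein staining; 3C proliferation was counted by SRB at 48 h.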

[19] = biological target: human Thyroid Receptor alpha (THRa1), THRA (gene 7067) (UniProt P10827); test: ATG_THRa1_TRANS: Attagene TRANS-FACTORIAL HepG2 Assay for human Thyroid Receptor alpha (THRa1) (AID 2283014; active = hit-call score of the fitted dose curve at least 0.9, where 1 is the maximum)
Sequence of human Thyroid Receptor alpha (THRa1), THRA (gene 7067) (P10827 whole entry, looked up, the tested form may be a part): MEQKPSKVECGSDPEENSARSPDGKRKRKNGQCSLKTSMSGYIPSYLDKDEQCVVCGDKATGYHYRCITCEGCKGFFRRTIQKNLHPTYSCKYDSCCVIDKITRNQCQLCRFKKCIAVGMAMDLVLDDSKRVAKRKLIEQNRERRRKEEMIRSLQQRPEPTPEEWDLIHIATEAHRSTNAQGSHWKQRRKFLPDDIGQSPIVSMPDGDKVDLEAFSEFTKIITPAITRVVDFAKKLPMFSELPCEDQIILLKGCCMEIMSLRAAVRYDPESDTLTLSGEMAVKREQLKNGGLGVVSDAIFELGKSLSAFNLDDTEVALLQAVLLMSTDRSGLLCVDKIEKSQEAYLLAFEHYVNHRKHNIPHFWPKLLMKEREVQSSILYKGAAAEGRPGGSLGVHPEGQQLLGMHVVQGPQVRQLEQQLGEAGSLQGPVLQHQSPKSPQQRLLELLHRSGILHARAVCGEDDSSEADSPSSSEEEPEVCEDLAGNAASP
Outline: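 Transcripts from GAL4-UAS-driven reporters, measured after 24 h compound exposure by RT-PCR plus capillary electrophoresis of 6-FAM-labeled fragments, were fitted for gain of signal relative to DMSO. Cells: transiently transfected HepG2 expressing NR-Gal4 chimeras.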

[20] = biological target: human RAR-related Orphan Receptor gamma (RORg), RORC (gene 6097) (UniProt P51449); test: ATG_RORg_TRANS: Attagene TRANS-FACTORIAL HepG2 Assay for human RAR-related Orphan Receptor gamma (RORg) (AID 2283011; active = hit-call score of the fitted dose curve at least 0.9, where 1 is the maximum)
Outline: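 Reporter transcripts from a transfected RORg-GAL4 chimera in HepG2 cells were quantified 24 h after dosing by RT-PCR, 6-FAM labelling, HpaI digestion and capillary electrophoresis; increases over DMSO baseline were fitted.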

Measured: AC50

O=C(O)C(F)(OC(F)(F)C(F)(OC(F)(F)C(F)(F)C(F)(F)F)C(F)(F)F)C(F)(F)F (stereo unspecified)
active: [2] 108 µM | [13] 41.7 µM
inactive: [1] | [2] | [3] | [4] | [5] | [6] | [7] | [8] | [9] | [10] | [11] | [12] | [13] | [14] | [15] | [16] | [17] | [18]

COC(=O)CCC(F)(F)C(F)(F)C(F)(F)C(F)(F)F
not listed: [6] | [8] | [9] | [11] | [12] | [20]
inactive: all other assays above

C=C(C)C(=O)OCC(F)(F)C(F)(F)C(F)(F)F
not listed: [9] | [10] | [11] | [19] | [20]
inactive: all other assays above

CCCCCCC(C)OC(=O)CCCCC(=O)OC(C)CCCCCC (stereo unspecified)
active: [13] 16.3 µM
not listed: [5] | [6] | [10] | [11] | [19] | [20]
inactive: all other assays above

FC(F)(F)C(F)(F)C(F)(F)C(F)(F)C(F)(F)C(F)(F)C(F)(F)Br
not listed: [5] | [9] | [11] | [13] | [20]
inactive: all other assays above

FC(F)(F)C(F)(F)C(F)(F)C(F)(F)CCI
active: [1] 10.6 µM | [8] 36.9 µM | [13] 123 µM
inactive: [1] | [2] | [3] | [4] | [6] | [7] | [8] | [9] | [10] | [11] | [12] | [14] | [15] | [16] | [17] | [18]

O=C(O)C(F)(F)C(F)(F)C(F)(F)C(F)(F)C(F)(F)C(F)(F)C(F)(F)C(F)(F)Cl
inactive: [1] | [3] | [4] | [10] | [11] | [20] | [12] | [19] | [14] | [17]
active: [1] 49.9 µM | [2] 20.2 µM and 18.8 µM | [7] 53.2 µM and 48.1 µM | [8] 31.1 µM and 34.1 µM | [13] 19.9 µM and 20.5 µM | [14] 23.8 µM | [15] 25.1 µM and 23.6 µM | [16] 47.5 µM and 30 µM | [18] 53.3 µM and 49 µM
